# A selection: hits, their analogues and other compounds. The true share with any hit is near 4.2%.
# D1 PAM = potentiators of human D1 dopamine receptor | P21728 | HEK293 TREx D1 cells, calcium flux, dopamine EC20 potentiation | potentiation, % at 10 µM | 0.036% of 360,000 active; in the data active = potentiation above about 30%
# Target sequence (P21728 whole entry, looked up): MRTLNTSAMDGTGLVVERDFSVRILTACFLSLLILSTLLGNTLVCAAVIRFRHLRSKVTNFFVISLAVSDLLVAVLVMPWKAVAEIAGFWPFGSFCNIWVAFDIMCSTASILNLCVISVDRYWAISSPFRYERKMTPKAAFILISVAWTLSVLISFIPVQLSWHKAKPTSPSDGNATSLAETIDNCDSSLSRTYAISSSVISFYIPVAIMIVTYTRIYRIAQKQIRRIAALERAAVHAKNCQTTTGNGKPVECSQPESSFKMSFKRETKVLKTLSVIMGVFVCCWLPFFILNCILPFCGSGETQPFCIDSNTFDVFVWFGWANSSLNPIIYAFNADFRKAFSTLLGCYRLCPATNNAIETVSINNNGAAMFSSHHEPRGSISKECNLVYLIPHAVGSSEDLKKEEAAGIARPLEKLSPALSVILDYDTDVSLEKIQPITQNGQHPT
# D1 agonist = human D1 receptor agonism. activation, % at 2 µM. P21728. 1% of 360,000 active. AID 504660. HEK293 T-REx D1 cells, calcium flux, agonist mode; in the data active = activation above about 30%
#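 Tetracycline-induced HEK293 TREx D1 cells, force-coupled to calcium signalling, were dye-loaded with a no-wash calcium kit. Compound was pin-added after a 10 s baseline. Fluorescence was read kinetically at 1 cycle/s for 180 s, with calcium rises flagged as agonism.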
# TRPV1 PAM = enhances activation of the human vanilloid receptor TRPV1; Q8NER1; TRPV1-expressing cells, Fluo-8 calcium influx, capsaicin EC20 potentiation; potentiation, % at 8.33 µM; 0.02% of 320,000 active; AID 540277; in the data active = potentiation above about 80%; inconclusive = between about 30% and that limit
#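 Cells expressing TRPV1 were dye-loaded with Fluo-8 and read kinetically: 10 s baseline, 3 min after compound (agonist portion), then 2 min after EC20 capsaicin (allosteric enhancer portion). Calcium-bound dye fluorescence at 480/520 nm.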
# TRPV1 agonist = human TRPV1 agonism; TRPV1-expressing cells, Fluo-8 calcium influx, agonist mode; Q8NER1; activation, % at 8.33 µM; 0.19% of 320,000 active; in the data active = activation above about 80%; inconclusive = between about 30% and that limit
#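 TRPV1-expressing cells were cultured overnight at 35.5C and loaded with Fluo-8 calcium dye for 40 to 90 min at room temperature. After a 10 s baseline, compound was added and calcium influx was read kinetically for 3 min (ex 480/em 520 nm).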
# D1 antagonist = blocks dopamine activation of the human D1 receptor; activity change, negative = inhibition, % at 10 µM; 3.2% of 360,000 active; HEK293 TREx D1 cells, calcium flux, dopamine EC80; active compounds read low; in the data active = activity change below about -30%
#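 Cells carrying a force-coupled, tetracycline-inducible human D1 receptor report calcium flux. Each well gets a 10 s baseline, compound with 180 s monitoring, then an EC80 dopamine stimulus with a second 180 s kinetic read.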
# Numbers stand for hits; i = inactive; ? = inconclusive; nt = no result shown.
SMILES,D1 PAM,D1 agonist,TRPV1 PAM,TRPV1 agonist,D1 antagonist
CC(=O)c1ccc(Nc2ccc3cc(S(=O)(=O)N4CCCC4)ccc3n2)cc1,i,i,nt,nt,i
O=C(N/N=C/C(Cl)=C/c1ccccc1)c1ccccn1,i,i,i,?,i
CC1=C([N+](=O)[O-])C(c2ccccc2)NC(=O)N1 (stereo unspecified),i,i,i,i,-33
O=C(Nc1ccc(C(=O)NCCCN2CCN(c3ccc(F)cc3)CC2)cc1)C1=CSCCO1,i,62.5,i,i,-78.5
Cc1ccc(NC(=O)C2CCCN(c3ncnc4onc(C)c34)C2)c(Cl)c1 (stereo unspecified),i,i,nt,nt,-54
Cc1ccc(C)c(-n2c(CCC(=O)O)ccc2-c2ccc(Cl)cc2)c1,i,i,nt,nt,-32
Cc1ccc(C)c(NC(=O)N2CCc3cc(S(=O)(=O)N4CCC(C)CC4)ccc32)c1,i,i,nt,nt,i
COc1ccc(O)c(/C=C2/SC(=S)N(Cc3ccccc3)C2=O)c1,i,40,i,i,i
O=C(Nc1ccncc1)C1CCCN(S(=O)(=O)c2cccc3cccnc23)C1 (stereo unspecified),i,i,i,i,i
Cc1ccc(CNC(=O)c2ccc3c(c2)N(Cc2cccc(C)c2)C(=O)CS3)cc1,i,i,nt,nt,i
CCc1nc2sc3c(c2c(=O)n1CCO)CCC3,i,i,i,i,-44
COc1cccc(CNS(=O)(=O)c2ccc3c(c2)N(C(C)=O)CCO3)c1,i,i,i,i,-90
O=C(Nc1ccc(N2CCN(C(=O)c3ccccc3)CC2)c(Cl)c1)c1ccco1,i,i,i,i,-33
Cc1nnc(N2CCN(c3ccc(Cl)cc3)CC2)c2c1nnn2Cc1ccc(F)cc1,i,i,nt,nt,i
COc1ccccc1CNCC(=O)Nc1ccc(N2CCOCC2)cc1,i,i,i,i,i
CCOc1cc(-c2sc(Nc3ccc(CC)cc3)n[n+]2-c2ccccc2)ccc1OC,i,i,i,i,i
Cc1nn(-c2ccc(N3CCCCC3)nn2)c(C)c1CCC(=O)Nc1ccc(F)cc1F,i,i,nt,nt,i
CC(C)Cc1nn2c(=O)cc(COC(=O)c3ccccc3NC(=O)c3ccccc3)nc2s1,i,i,nt,nt,i
Cc1ccc(CS(=O)(=O)CCC(=O)NCc2ccccc2Cl)cc1,i,43,i,i,i
COc1cccc(NS(=O)(=O)c2ccc3c(c2)N(C(C)=O)CCO3)c1,i,i,i,i,i
C=CCN1CC(C(=O)N2CCC(Cc3ccc(Cl)cc3)(C(=O)OCC)CC2)CC1=O (stereo unspecified),i,i,i,i,-32
CCS(=O)(=O)N1CC(=O)N(c2cccc(C)c2C)C(C)(C(=O)NC2CCCCC2)C1 (stereo unspecified),i,i,nt,nt,i
CCOc1ccc(C(=O)N2CCCCC2CCN2CCOCC2)cc1 (stereo unspecified),i,i,nt,nt,i
CC1(C)C(=O)N(CCN2CCC(C(=O)c3ccc(F)cc3)CC2)c2ccccc21,i,i,i,i,-62
CCN(CC)c1ccc(/C=C(\C#N)C(=O)NCc2ccco2)cc1,i,47.9,i,?,i
SMILES,D1 PAM,D1 agonist,TRPV1 PAM,TRPV1 agonist,D1 antagonist
O=C(c1ccc2c(c1)N(Cc1cccc(Cl)c1)C(=O)c1ccccc1S2=O)N1CCN(c2cccc(C(F)(F)F)c2)CC1 (stereo unspecified),i,i,nt,nt,i
Cc1cc(C)cc(-n2ncc3c2CCCC3NC(=O)c2cc(C)n(C)n2)c1 (stereo unspecified),i,i,i,i,i
COc1ccc(CNC(=O)COc2cc3c(c4oc(=O)cc(C)c24)CCC(C)(C)O3)cc1OC,i,i,i,81,-31
Cc1ccc(NS(=O)(=O)c2cc(C(=O)NCc3ccccn3)ccc2Cl)cc1C,i,i,i,i,-31
O=C(Nc1ccc(C(=O)NCCCN2CCCCC2)cc1)C1=CSCCO1,i,i,i,i,i
O=C(NNC(=O)c1cc(-c2cccc(Br)c2)nc2ccccc12)c1csc(N2CCOCC2)n1,i,i,i,i,-84
CN1CCCC(CC2c3ccccc3Sc3ccccc32)C1 (stereo unspecified),i,53,i,i,-41
CC(C)c1ccc(NC(=O)C2=CC=CN3CCS(=O)(=O)N=C23)cc1,i,i,i,i,-32
O=C(Nc1ccc(Cl)cc1)Nc1ccccc1NS(=O)(=O)c1cccs1,i,i,i,i,-33.0
COC(=S)Nc1cccc(C(F)(F)F)c1,i,i,i,i,i
CC(=O)Nc1ccc(NC(=O)c2nc(S(=O)(=O)Cc3ccccc3)ncc2Cl)cc1,i,i,i,i,i
CCCCCCCCCCOC(=O)Cn1c(COc2ccccc2C)[n+](C)c2ccccc21,i,76.2,i,i,i
CCC(CC)NC(=O)Nc1ccc(F)c(Cl)c1,i,i,i,i,-46
CCOC(=O)Cn1c(=O)n(CC2CCCO2)c2nc(-c3cccc(C)c3)nc(C(N)=O)c21 (stereo unspecified),i,i,nt,nt,i
CCc1nn(CC(=O)N2CCN(c3cccc(C(F)(F)F)c3)CC2)c(=O)c2cccn12,i,i,nt,nt,-41
COc1ccc(OC)c(NS(=O)(=O)c2ccc(-c3cc(C)no3)s2)c1,i,i,nt,nt,i
CN1CCN(C(=O)Cn2ncc3c4ccccc4n(Cc4ccc(Cl)cc4)c3c2=O)CC1,i,i,nt,nt,i
O=C(NCCSCc1ccco1)Nc1cccc(Cl)c1,i,i,i,i,i
Cc1nc2ccccc2n1CCOc1ccccc1,i,i,i,i,-42.3
Cc1cccc(-c2nn(-c3ccccc3)cc2C(=O)N(C)CC(=O)Nc2ccc(N3CCOCC3)cc2)c1,i,i,i,i,-71
CCOC(=O)c1ccc(NC(=O)CCn2c(=O)c3cccn3c3cccnc32)cc1,i,i,nt,nt,i
CCCCOC(=O)c1ccc(Nc2nc3ccccc3c3nnc(C)n23)cc1,i,i,nt,nt,-55
COc1ccccc1C(=O)NC(=S)NNC(=O)c1sc2ccccc2c1Cl,i,199,i,i,i
CCN(CC)CC#CCC(O)(c1ccccc1)c1ccc(Br)cc1 (stereo unspecified),i,32,i,i,-40
CC(/C=C/c1ccccc1)=N\NC(=O)c1cc(C)nc2ccccc12,i,i,nt,nt,-36.0
SMILES,D1 PAM,D1 agonist,TRPV1 PAM,TRPV1 agonist,D1 antagonist
Cc1ccc(C(C)C)c(OCC(=O)Nc2c(C(=O)c3ccc(F)cc3)oc3ccccc23)c1,i,i,nt,nt,i
Cc1ccc(N(CCC(=O)N2CCOCC2)S(=O)(=O)c2ccccc2)cc1,nt,i,i,i,-55
O=C(CSc1nccc(=O)[nH]1)Nc1ccc(Oc2ccccc2)cc1,i,i,i,i,-57.0
COc1ccc(/C=C/C(=O)OCC(=O)c2c(N)n(C)c(=O)n(C)c2=O)cc1,i,i,i,i,-32
CCC(=O)c1cc(F)ccc1OCC(=O)N1CCN(c2ccc(F)cc2)CC1,i,i,i,i,-34
Cc1ccc(C(=O)N2CCC(n3nccc3NC(=O)c3ccccc3C)CC2)cn1,i,i,i,i,i
COc1cc(CNC(=O)c2ccc3c(c2)N(C)C(=O)C2CCCCN32)cc(OC)c1OC (stereo unspecified),i,i,nt,nt,i

# From PubChem
